Assay outcomes from PubChem BioAssay.
Shown is part of a subset that was picked to be rich in hits.
Cruzain noTriton: qHTS Assay for Promiscuous and Specific Inhibitors of Cruzain (without detergent); 200,000 tested, 2.3% active; Potency, µM, inactives show max response, negative = inhibition, most hits filed as inhibitors; Cruzipain (Trypanosoma cruzi), P25779; purified cruzain, Z-FR-AMC fluorescence, no detergent;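 further: plate controls were enzyme without inhibitor for no effect and buffer without enzyme for full effect; nearly all actives have a fitted effect of over 40% in size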
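Purified cruzain at 1.5 nM, pre-incubated 15 min with compound at room temperature in 100 mM sodium acetate pH 5.5, 5 mM DTT, 0.00005% Triton X-100. Reaction started with 2 uM Z-FR-AMC; AMC fluorescence increase over 60 s gives rate.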
Giardia FBPA inh: qHTS Assay for Inhibitors of Fructose-1,6-bisphosphate Aldolase from Giardia Lamblia; AID 2451, 2010; Potency, µM (doses to about 59.6 µM), inactives show at the top dose activity, negative = inhibition, actives largely listed as inhibitors; A8B2U2; 290,000 tested, 0.71% active; purified Giardia FBPA; further: nearly all actives have a fitted effect of over 55% in size
Target sequence (A8B2U2 whole entry, looked up): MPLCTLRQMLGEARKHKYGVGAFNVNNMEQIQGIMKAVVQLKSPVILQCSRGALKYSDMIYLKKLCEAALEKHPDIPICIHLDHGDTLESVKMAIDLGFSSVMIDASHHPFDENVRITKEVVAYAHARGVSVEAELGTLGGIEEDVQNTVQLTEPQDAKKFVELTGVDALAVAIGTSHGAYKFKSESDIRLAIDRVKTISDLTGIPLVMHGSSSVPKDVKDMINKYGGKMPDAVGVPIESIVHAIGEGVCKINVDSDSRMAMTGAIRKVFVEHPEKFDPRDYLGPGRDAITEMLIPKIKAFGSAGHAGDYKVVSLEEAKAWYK
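Giardia FBPA (40 nM reagent) was preincubated 10 min at RT with compound (up to 57.5 uM final), then substrate plus GAPDH/TPI/NAD/arsenate coupling system with diaphorase/resazurin was added; resorufin fluorescence (525/598 nm) was read after 20 min.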
Cruzain Triton: qHTS Assay for Promiscuous and Specific Inhibitors of Cruzain (with detergent) | Potency, µM, for the others: max response, negative = inhibition, most hits filed as inhibitors | purified cruzain, Z-FR-AMC fluorescence, 0.01% Triton | 200,000 tested, 0.43% active | Cruzipain (Trypanosoma cruzi), P25779 | AID 1478, 2009;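 further: plate controls were neutral wells for no effect and buffer without enzyme for full effect; nearly all actives have a fitted effect of over 40% in size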
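Detergent-containing run (0.01% Triton X-100) in acetate buffer pH 5.5 with 5 mM DTT: enzyme at 1.5 nM final, 15 min compound preincubation at room temperature, then 2 uM Z-FR-AMC substrate. Activity taken as 60 s fluorescence increase at 360/450 nm.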
Starred values were filed as active, the others as inactive; ? = inconclusive; / = no result given; [ ] = another dose, or the depositor's remark. The call rests on the fitted dose curve; in most records, active means well fitted curve in the direction sought with a large enough effect; inconclusive means small, poorly fitted or top-dose-only effect, or another doubt; inactive means no such curve, though single readings can be large; an effect the other way counts as inactive or inconclusive. Unless noted, on the % scale 0 is the no-effect control and ±100 the full control effect; potency means the concentration at half of the fitted maximal effect.

SMILES	Cruzain noTriton	Giardia FBPA inh	Cruzain Triton
CCCCNC(=O)COC(=O)CNC(=O)c1cc(Cl)cc([N+](=O)[O-])c1	/	1.6%	/
O=C(CCNS(=O)(=O)c1ccc2c(c1)CCCC(=O)N2)Nc1cccc(Cl)c1	-5.7%	/	-2.2%
CCOc1ccccc1NS(=O)(=O)c1cccs1	4.7%	14.1µM*	5.5%
CCOC(=O)c1c(NC(=S)Nc2cccc(C)c2)sc2c1CC(C)(C)SC2	20µM*	-0.9%	-9.0%
C#CCCCO/N=C1/C[C@@H](O)[C@@H](O)[C@@H]2[C@@H]3C(=O)N(C(C)(C)C)C(=O)[C@H]3CC[C@H]12	/	0.5%[12.9 µM]	/
COc1ccc2c(c1)c(=O)c(S(=O)(=O)c1ccc(Cl)cc1)cn2Cc1cc(C)ccc1C	10µM*	/	-3.7%
Nc1ccc(C(=O)N/N=C\C=C\c2cccc([N+](=O)[O-])c2)cc1	/	-8.7%	/
Cc1nc2cccnc2n1C1CCN(S(=O)(=O)c2ccc(C(C)C)cc2)CC1	8.6%	/	0.2%
C=CCOC(=O)/C(=C\C=C\c1ccccc1)NC(=O)c1ccccc1	?	-3.4%	14.1µM*
COc1ccc(OC)c(NC(=O)Cn2c(=O)cc(C)c3c(C)nn(-c4cccc(Cl)c4C)c32)c1	-2.0%	/	7.1%
CCOC(=O)c1cnn(-c2ccc(C(=O)Nc3cccc(C(C)=O)c3)cc2)c1N	?	/	2.7%
CCn1cc2nc(SCc3ccc(F)cc3)n(CCc3ccccc3)c(=O)c2n1	?	/	-3.6%
O=C(O)c1ccc2nc(-c3cc4cc(Cl)ccc4oc3=O)[nH]c2c1	5.3%	/	3.0%
O=c1c(-c2cccs2)nc2cnc(N3CCNCC3)nc2n1Cc1cccs1	-7.7%	-6.1%	-19.3%
CCN(CC)CCSc1nnc2c3cc(F)ccc3n(CC)c2n1	25.1µM*	/	25.1µM*
COc1cc(OC)c(NC(=O)Nc2cccc(OCc3cc(=O)n4ccccc4n3)c2)cc1Cl	-12.5%	/	4.2%
COC(=O)c1ccccc1-n1cc2c(c1-c1cccc(C)c1)c(=O)n(C)c(=O)n2C	-7.6%	/	-5.6%
Nc1cc(C(=O)O)c(O)c(S(=O)(=O)O)c1	0.1%	/	0.8%
CCCCN(C)C(=O)c1ccc2c(c1)N(Cc1cccc(F)c1)C(=O)c1ccccc1S2	11.7%	/	-6.4%
Cc1cc2ccccc2nc1SCC(=O)Nc1nc(-c2ccccc2)cs1	7.94µM*	0.2%	4.4%
CNS(=O)(=O)c1ccc2c3c(cccc13)C(=O)N2	/	0.6%	/
COC(=O)C1=C[C@@H](C(=O)OC)C2C3=C(C(=O)[C@]2(CC(C)C)NC(=O)c2ccccc2)[C@H](C)n2c(=O)n(-c4ccccc4)c(=O)n2[C@@H]3C1 (stereo not given in full)	/	-2.4%	/
CN(C(=O)CSc1nc2ccc(NC(=O)COc3ccc(F)cc3)cc2s1)c1ccccc1	1.9%	/	-4.3%
COc1c(OC(C)=O)ccc(/C=C/c2ccc3cccc(OCc4ccccc4)c3n2)c1[N+](=O)[O-]	10µM*	-1.3%	-2.1%
O=C(CN1C(=O)C2C3CCC(C3)C2C1=O)OCC(=O)c1cccc([N+](=O)[O-])c1 (stereo not given)	-11.2%	2.8%	0.0%
SMILES	Cruzain noTriton	Giardia FBPA inh	Cruzain Triton
Cc1ccc(-c2csc(NC(=O)CN3C(=O)CCC3=O)n2)cc1	/	-5.3%	/
COc1ccc(S(=O)(=O)Nc2cc3c(cc2NCc2ccccc2)n(C)c(=O)n3C)cc1	11.9%	/	-10.9%
O=C1CCNc2ccc(-c3ccccc3)cc21	20µM*	?	-5.3%
COc1ccc(C2=NC3(CCCCCC3)N(CC(=O)Nc3cccc(Cl)c3)C2=O)cc1	-8.6%	/	-5.1%
CCCCOc1ccc(C(=O)NCCc2csc3nc(-c4ccccc4F)nn23)cc1	21.4%	/	-6.8%
COc1ccc(/C=N/N=C2/NC(=O)C(c3ccccc3)(c3ccccc3)S2)cc1	3.16µM*	1.5%	-2.1%
O=C(CSCc1ccc(Cl)cc1)N/N=C/c1ccccc1	-2.7%	17.7µM*	-8.0%
